PubChem BioAssay AID624390 (National Center for Advancing Translational Sciences (NCATS), 2012)
Active and inactive are the calls of the source. The call rests on the fitted dose curve; in most records, active means well fitted curve in the direction sought with a large enough effect; inactive means no such curve, though single readings can be large or run the other way.

Biological target: Pyruvate kinase PKLR (Homo sapiens) (UniProt P30613)
Assay: qHTS for Activators of Human Muscle Isoform Pyruvate Kinase: Extended Characterization against Liver Pyruvate Kinase Probe 2
Conditions: purified hPK-L, ATP production, Kinase-Glo luminescence; series mostly up to 57.7 µM
Description: Human pyruvate kinase liver (hPK-L) enzyme was supplied as a highly purified (>95% pure) preparation from Harvard Medical School and assayed for its ability to generate ATP from ADP using phosphoenolpyruvate (PEP) as a substrate. ATP generation was detected in a coupled reaction by luciferase-mediated luminescence, an ATP-dependent process. Pyruvate kinase substrates, PEP and ADP, were present in the assay at Km and approximately 10-fold below Km respectively. The enzyme was assayed at an intermediate level of activity to screen for both inhibitors and activators. NIH Chemical Genomics Center [NCGC] NIH Molecular Libraries Probe Centers Network [MLPCN] MLPCN Grant: MH085679 Assay Submitter (PI): Matthew G. Vander Heiden, Harvard Medical School
Three uL of substrate mix (at r.t.) in assay buffer (50 mM Imidazole pH7.2, 50 mM KCl, 7 mM MgCl2, 0.01% Tween 20, 0.05% BSA) was dispensed into white solid bottom 1,536 well microtiter plates so that the final concentrations of substrates in the assay were 0.1 mM ADP and 0.5 mM PEP. 23 nL of compound were delivered by a pin tool and 1 uL of enzyme mix (final concentration of 0.1 nM) in assay buffer (4 degree Celsius) was added. Plates were incubated at room temperature for 1 hour. Two uL of detection mix (Kinase-Glo, Promega; at 4 degree Celsius protected from light) was added and luminescence read by a ViewLux (Perkin Elmer) at 1 second exposure/plate. Data were normalized to the uninhibited (row 31). Additionally, a no enzyme and 5-fold enzyme control was dispensed in row 32, split equally between the two conditions.

Chain of Pyruvate kinase PKLR (Homo sapiens) (P30613 whole entry, looked up, canonical isoform): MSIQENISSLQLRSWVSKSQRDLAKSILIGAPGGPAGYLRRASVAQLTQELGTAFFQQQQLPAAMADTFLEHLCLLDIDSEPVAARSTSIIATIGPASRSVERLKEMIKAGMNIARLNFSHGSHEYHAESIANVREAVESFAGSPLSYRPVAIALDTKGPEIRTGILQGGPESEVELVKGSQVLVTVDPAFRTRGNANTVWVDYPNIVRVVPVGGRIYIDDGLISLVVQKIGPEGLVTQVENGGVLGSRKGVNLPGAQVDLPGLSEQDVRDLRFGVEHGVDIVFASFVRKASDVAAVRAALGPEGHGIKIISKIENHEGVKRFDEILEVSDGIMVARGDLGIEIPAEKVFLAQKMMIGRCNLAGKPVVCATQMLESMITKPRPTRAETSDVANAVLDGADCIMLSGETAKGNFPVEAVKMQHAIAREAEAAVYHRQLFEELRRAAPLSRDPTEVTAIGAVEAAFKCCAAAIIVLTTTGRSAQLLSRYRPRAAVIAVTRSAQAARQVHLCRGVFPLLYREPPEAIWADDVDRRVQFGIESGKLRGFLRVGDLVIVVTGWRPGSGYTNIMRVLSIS

outcome, inactive:
Nc1cccc(S(=O)(=O)N2CCCN(S(=O)(=O)c3ccc4c(c3)OCCO4)CC2)c1, COc1cccc(Cn2ncc3c4sc(S(C)=O)cc4n(C)c3c2=O)c1 (centres undefined), Cc1ccc(NS(=O)(=O)c2ccc3c(c2)CCC(=O)N3)cc1C, O=S(=O)(c1ccc2c(c1)OCCO2)N1CCN(S(=O)(=O)c2c(F)cccc2F)CC1
